Counter-ions that a name gives are not always drawn.

The experiment deals with Saccharomyces cerevisiae. Briefly: fraction of cells in G1 phase (DNA content, flow cytometry); higher = more cells with unreplicated DNA (G1 delay). As to conditions: temperature: 30 C, YPD. The method, boiled down:
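Overnight cultures of sensitized JTY2953 were diluted 1∶200 into drug at a final 20 µg/ml and fixed after 6–7 h, and further runs treated dividing JTY2953 or BY4741, fixing them 6 h and 4.33 h later respectively. All growth used YPD at 30°C with S. cerevisiae and library drugs. After ethanol fixation and SYTOX Green staining, flow cytometry recorded 10,000 events. The G1 fraction equals the Dean-Jett-Fox G1 peak area over the G1 plus G2/M areas.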
(In general: In flow cytometry, cells or beads pass a laser one at a time.)

Setting [1] is: JTY2953 pdr5 snq2 (sensitized), drug added to: cultures diluted from stationary phase, 6-7 h.

On to `c1ccc([C@H]2CN3CCSC3=N2)cc1` [Levamisole HCl] (97.8973 µM), for which, under setting [1], the “fraction of cells in G1 phase” value is 0.488. As to `C[N+]1(C)[C@@H]2CC(OC(=O)C(O)(c3cccs3)c3cccs3)C[C@H]1[C@@H]1O[C@@H]12` (some centres undefined) [Tiotropium Br] (42.3349 µM), under setting [1], the “fraction of cells in G1 phase” value was 0.481.

Take `COc1ccc(C(=O)NCc2cccnc2)cc1C(=O)NCc1cccnc1` [Picotamide] (53.1323 µM): the “fraction of cells in G1 phase” value under setting [1] worked out at 0.459. For `COC(=O)Nc1nc2cc(Sc3ccccc3)ccc2[nH]1` [Fenbendazole] (66.8106 µM), the “fraction of cells in G1 phase” value under setting [1] was determined as 0.421. Still for that read-out and setting: under `COc1ccccc1N1CCN(CC(O)COc2cccc3ccccc23)CC1` (centres undefined) [Naftopidil 2HCl] (50.9551 µM) stands 0.564; under `COc1cc2c(cc1OC)C(=O)C(CC1CCN(Cc3ccccc3)CC1)C2` (centres undefined) [Donepezil HCl] (48.0769 µM), 0.515.

With `CCCCC[C@H](O)/C=C/[C@@H]1[C@@H](C/C=C\CCCC(=O)O)[C@@H](O)C[C@H]1O` [Dinoprost] (56.4189 µM), the “fraction of cells in G1 phase” value under setting [1] worked out at 0.523.

For `COc1ccc(CC2c3cc(OC)c(OC)cc3CC[N+]2(C)CCC(=O)OCCCCCOC(=O)CC[N+]2(C)CCc3cc(OC)c(OC)cc3C2Cc2ccc(OC)c(OC)c2)cc1OC` (centres undefined) [Atracurium besylate] (21.5246 µM), under setting [1], the “fraction of cells in G1 phase” value is 0.474. In the case of `COC(=O)C1=C(C)NC(C)=C(C(=O)OCCN2CCN(C(c3ccccc3)c3ccccc3)CC2)C1c1cccc([N+](=O)[O-])c1` (centres undefined) [Manidipine] (32.7484 µM), the “fraction of cells in G1 phase” value under setting [1] was determined as 0.554. Take `COc1cc(NS(=O)(=O)c2ccc(N)cc2)nc(OC)n1` [Sulfadimethoxine] (64.4467 µM): the “fraction of cells in G1 phase” value under setting [1] came to 0.48. Take `CCOC(=O)[C@H](CCc1ccccc1)N[C@@H](C)C(=O)N1Cc2ccccc2C[C@H]1C(=O)O` [Quinapril HCl] (45.6071 µM): the “fraction of cells in G1 phase” value under setting [1] was determined as 0.482. For the molecule `CN1CCN(c2c(F)cc3c(=O)c(C(=O)O)cn(CCF)c3c2F)CC1` [Fleroxacin] (54.1497 µM), under setting [1], the “fraction of cells in G1 phase” value is 0.479.

In the case of `Nc1nc(Cl)nc2c1ncn2[C@@H]1O[C@H](CO)[C@@H](O)[C@@H]1F` [Clofarabine] (65.8583 µM), under setting [1], the “fraction of cells in G1 phase” value turned out to be 0.465. Still for that read-out and setting: then `COc1cc(C(=O)NS(=O)(=O)c2ccccc2C)ccc1Cc1cn(C)c2ccc(NC(=O)OC3CCCC3)cc12` [Zafirlukast] (34.741 µM), with 0.509; and `Nc1nc(N)nc(-c2cc(Cl)ccc2Cl)n1` [Irsogladine maleate] (78.0958 µM), with 0.471; and `CCCCCN(C)CCC(O)(P(=O)(O)O)P(=O)(O)O` [Ibandronate] (62.65 µM), with 0.474. With `NS(=O)(=O)c1cc2c(cc1Cl)NC(C(Cl)Cl)NS2(=O)=O` (centres undefined) [Trichloromethiazide] (52.5406 µM), the “fraction of cells in G1 phase” value under setting [1] was determined as 0.494.

Take `O=C(O)c1cc(=O)c2c(OCC(O)COc3cccc4oc(C(=O)O)cc(=O)c34)cccc2o1` [Disodium cromoglycate] (39.0365 µM): under setting [1], the “fraction of cells in G1 phase” value was 0.529.

With `N/C(=N\C(=O)c1nc(Cl)c(N)nc1N)NCc1ccccc1` [Benzamil HCl] (56.1482 µM), the “fraction of cells in G1 phase” value under setting [1] was determined as 0.493. Turning to `O=C(NCCNCC(O)COc1ccc(O)cc1)N1CCOCC1` (centres undefined) [Xamoterol hemifumarate] (58.9284 µM), under setting [1], the “fraction of cells in G1 phase” value was determined as 0.518. The same measure, in the same setting: then `C[C@]12CCC(=O)C=C1CC[C@@H]1[C@@H]2[C@@H](O)C[C@@]2(C)[C@H]1CC[C@]2(O)C(=O)CO` [Hydrocortisone] (55.1769 µM), with 0.483; and `N=C(N)NC(=O)Cc1c(Cl)cccc1Cl` [Guanfacine HCl] (70.7818 µM), with 0.495. `NC[C@@H]1O[C@H](O[C@H]2[C@@H](O)[C@H](O[C@@H]3[C@@H](O)[C@H](N)C[C@H](N)[C@H]3O[C@H]3O[C@H](CN)[C@@H](O)[C@H](O)[C@H]3N)O[C@@H]2CO)[C@H](N)[C@@H](O)[C@@H]1O` [Neomycin sulfate] (32.5386 µM): the “fraction of cells in G1 phase” value under setting [1] amounted to 0.495. For the molecule `N=C(N)N1CCc2ccccc2C1` [Debrisoquin sulfate] (114.132 µM), the “fraction of cells in G1 phase” value under setting [1] stood at 0.513.

Regarding `NS(=O)(=O)Cc1noc2ccccc12` [Zonisamide] (94.238 µM), the “fraction of cells in G1 phase” value under setting [1] turned out to be 0.51.

Take `CC(C)OC(=O)CCC/C=C\C[C@@H]1[C@@H](CC[C@@H](O)CCc2ccccc2)[C@H](O)C[C@@H]1O` [Latanoprost] (46.2315 µM): under setting [1], the “fraction of cells in G1 phase” value amounted to 0.528. In the case of `COc1ccccc1O` [Guaiacol] (161.108 µM), the “fraction of cells in G1 phase” value under setting [1] was found to be 0.531. On the same count and under the same terms, then `CN(C/C=C/C#CC(C)(C)C)Cc1cccc2ccccc12` [Terbinafine HCl] (68.6247 µM), with 0.5; and `COc1ccnc(C[S+]([O-])c2nc3cc(OC(F)F)ccc3[nH]2)c1OC` (centres undefined) [Pantoprazole] (52.168 µM), with 0.484; and `CCC1=C[C@@H]2CN(C1)Cc1c([nH]c3ccccc13)[C@@](C(=O)OC)(c1cc3c(cc1OC)N(C)[C@H]1[C@@](O)(C(=O)OC)[C@H](OC(C)=O)[C@]4(CC)C=CCN5CC[C@]31[C@@H]54)C2` [Vinorelbine] (25.6755 µM), with 0.481. Same read-out and setting: then `CC[C@H]1OC(=O)[C@H](C)[C@@H](O[C@H]2C[C@@](C)(OC)[C@@H](O)[C@H](C)O2)[C@H](C)[C@@H](O[C@@H]2O[C@H](C)C[C@H](N(C)C)[C@H]2O)[C@](C)(O)C[C@@H](C)CN(C)[C@H](C)[C@@H](O)[C@]1(C)O` [Azithromycin] (26.7021 µM), with 0.471. Same read-out and setting: then `CCCc1nc2c(C)cc(-c3nc4ccccc4n3C)cc2n1Cc1ccc(-c2ccccc2C(=O)O)cc1` [Telmisartan] (38.8627 µM), with 0.543. With `C[C@H]1c2cccc(O)c2C(O)=C2C(=O)[C@]3(O)C(O)=C(C(N)=O)C(=O)[C@@H](N(C)C)[C@@H]3[C@@H](O)[C@@H]21` [Doxycycline HCl] (44.9999 µM), the “fraction of cells in G1 phase” value under setting [1] worked out at 0.53. For `CCC1=C(C)CN(C(=O)NCCc2ccc(S(=O)(=O)NC(=O)N[C@H]3CC[C@H](C)CC3)cc2)C1=O` [Glimepiride] (40.7642 µM), under setting [1], the “fraction of cells in G1 phase” value was determined as 0.481. On to `CN(C)CCOC(c1ccccc1)c1ccccc1` [Diphenhydramine HCl] (78.3199 µM), for which the “fraction of cells in G1 phase” value under setting [1] worked out at 0.446. `CN(C)CCCOc1nn(Cc2ccccc2)c2ccccc12` [Benzydamine] (64.6382 µM): the “fraction of cells in G1 phase” value under setting [1] turned out to be 0.48.

Regarding `NC1CCN(c2nc3c(cc2F)c(=O)c(C(=O)O)cn3-c2ccc(F)cc2F)C1` (centres undefined) [Tosufloxacin] (49.4619 µM), the “fraction of cells in G1 phase” value under setting [1] worked out at 0.428. `CN(C)CCC(c1ccc(Cl)cc1)c1ccccn1` (centres undefined) [Chlorpheniramine maleate] (72.7812 µM): under setting [1], the “fraction of cells in G1 phase” value stood at 0.452.

As for `COc1c(N2CCNC(C)C2)c(F)cc2c(=O)c(C(=O)O)cn(C3CC3)c12` (centres undefined) [Gatifloxacin] (53.276 µM), the “fraction of cells in G1 phase” value (BY4741 PDR5+ SNQ2+, drug added to: actively dividing cells, 4.33 h) was determined as 0.391.
